This is an account of results in the supplement of paper PMC12340641.

Experiment [1] concerns the target IKZF1 (dCK*-IKZF1 fusion in HEK293FT) (UniProt Q13422). Briefly: inhibition of IKZF1 HTRF signal (DMSO = 0%, pomalidomide 10 uM = 100%); higher = lower IKZF1 protein level. The note with it: compound concentration: 5 uM, overnight (~20 h). An outline of the steps:
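For percent inhibition of IKZF1 signal, each plate was normalised to vehicle and to a reference degrader. Cells were HEK293FT stably expressing an IKZF1 fusion, plated at 2000/well in 384-well format and treated overnight at 37 °C with 5 μM compound, one well each. Lysates were probed overnight with a commercial HTRF total-IKZF1 antibody kit, with the 665/620 nm ratio background-subtracted and vehicle and degrader fixed at 0% and 100%.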
Background: Time-resolved FRET reads energy transfer from a long-lived donor to a nearby acceptor.

For a further experiment, the system named is HEK293FT dCK*-only. Briefly: relative growth in counter assay (no AraC = 100%, AraC + DMSO = 0%); higher = more growth rescue independent of IKZF1. The note with it: compound concentration: 5 uM; AraC concentration: 0.3 uM; overnight pretreatment + 4 days AraC. The method, boiled down: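 HEK293FT cells carrying only an engineered kinase construct were plated at 300 per well (384-well) and given 5 μM compound 2 h later. Following overnight at 37 °C, a nucleoside suicide substrate (0.3 μM) plus medium was added for 4 days. Hoechst 33342-stained nuclei were imaged and counted on day 5, with 100% assigned to wells without suicide substrate and 0% to substrate plus vehicle on each plate.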

Another experiment relates to HEK293FT dCK*-IKZF1. Briefly: relative growth recovery (pomalidomide 10 uM = 100%, DMSO = 0%); higher = more growth rescue (IKZF1 fusion degradation). The note with it: compound concentration: 5 uM; AraC concentration: 0.3 uM; overnight pretreatment + 4 days AraC. The method, boiled down:
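HEK293FT cells stably expressing a dCK*-IKZF1 fusion (300/well, 384-well) received 5 μM compound 2 h after seeding. After overnight at 37 °C they received a nucleoside suicide substrate at 0.3 μM plus medium for 4 days. On day 5, Hoechst 33342-stained nuclei were counted by whole-well imaging. Growth recovery was normalised per plate to a reference degrader (100%) and vehicle (0%); values are means of duplicates run on different days.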

Structures can show the parent of a compound that is named as a salt.

Chain of IKZF1 (dCK*-IKZF1 fusion in HEK293FT) (Q13422 whole entry, looked up, the tested form may be a part): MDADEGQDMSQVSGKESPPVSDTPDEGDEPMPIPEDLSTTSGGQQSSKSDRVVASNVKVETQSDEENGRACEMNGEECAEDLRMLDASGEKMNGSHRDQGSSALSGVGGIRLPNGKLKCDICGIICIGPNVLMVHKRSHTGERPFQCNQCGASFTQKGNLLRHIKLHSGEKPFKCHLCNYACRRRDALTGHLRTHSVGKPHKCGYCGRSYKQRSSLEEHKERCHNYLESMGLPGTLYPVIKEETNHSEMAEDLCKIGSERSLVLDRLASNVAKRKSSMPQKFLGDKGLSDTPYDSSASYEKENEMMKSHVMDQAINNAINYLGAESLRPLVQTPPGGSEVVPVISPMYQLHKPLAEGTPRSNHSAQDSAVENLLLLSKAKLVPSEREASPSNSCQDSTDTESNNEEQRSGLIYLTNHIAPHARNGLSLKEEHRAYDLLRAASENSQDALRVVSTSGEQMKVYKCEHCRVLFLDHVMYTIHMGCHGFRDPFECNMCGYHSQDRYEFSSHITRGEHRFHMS

In the case of `CCCCC(CC)C/N=C(\N)N/C(N)=N/CCCCCC/N=C(\N)N/C(N)=N/CC(CC)CCCC` (centres undefined) [Alexidine dihydrochloride], the “inhibition of IKZF1 HTRF signal” value in experiment [1] stood at 63.4%. The “relative growth in counter assay” value in the experiment on HEK293FT dCK*-only is -34.4%. Besides, the relative growth recovery with HEK293FT dCK*-IKZF1 was -13.3%.

For `CC(=O)Nc1ncc([N+](=O)[O-])s1`, the “inhibition of IKZF1 HTRF signal” value in experiment [1] worked out at 6.78%. In addition, the “relative growth in counter assay” value with HEK293FT dCK*-only amounted to 5.87%. Also, the relative growth recovery in the experiment with HEK293FT dCK*-IKZF1 was -3.04%.

Take `O=C1N(c2ccccc2)c2ccccc2C1(Cc1ccncc1)Cc1ccncc1` [linopirdine]: the “inhibition of IKZF1 HTRF signal” value in experiment [1] was -39.8%. Moreover, the “relative growth in counter assay” value in the experiment on HEK293FT dCK*-only was -2.22%. Further, in the experiment with HEK293FT dCK*-IKZF1, the relative growth recovery is -3.48%.

As for `OCCN1CCN(CCCN2c3ccccc3Sc3ccc(C(F)(F)F)cc32)CC1`, the “inhibition of IKZF1 HTRF signal” value in experiment [1] is -11.9%. In addition, the “relative growth in counter assay” value in the experiment with HEK293FT dCK*-only is 12%. In addition, the relative growth recovery with HEK293FT dCK*-IKZF1 worked out at 3.6%.

For the compound `CSc1ccc2c(c1)N(CCC1CCCCN1C)c1ccccc1S2` (centres undefined), in experiment [1], the “inhibition of IKZF1 HTRF signal” value was -29%. Also, in the experiment on HEK293FT dCK*-only, the “relative growth in counter assay” value worked out at 7.95%. In addition, the relative growth recovery in the experiment with HEK293FT dCK*-IKZF1 was -4.45%.

For the compound `CC[C@@]1(O)C(=O)OCc2c1cc1n(c2=O)Cc2cc3c(CN(C)C)c(O)ccc3nc2-1` [Topotecan (Hydrochloride)], the “inhibition of IKZF1 HTRF signal” value in experiment [1] is 1.64%. Besides, the “relative growth in counter assay” value with HEK293FT dCK*-only was -36.8%. The relative growth recovery in the experiment with HEK293FT dCK*-IKZF1 was -15.9%.

For the compound `O=c1[nH]nc(Sc2ncc([N+](=O)[O-])s2)n1-c1ccc2c(c1)OCCO2`, in experiment [1], the “inhibition of IKZF1 HTRF signal” value was -27.9%. Besides, in the experiment on HEK293FT dCK*-only, the “relative growth in counter assay” value was -34.9%. Besides, the relative growth recovery in the experiment on HEK293FT dCK*-IKZF1 is -12.8%.

As for `CCCCCCCCCCCCC[N+](C)(C)Cc1ccccc1`, the “inhibition of IKZF1 HTRF signal” value in experiment [1] is 7.81%. In the experiment with HEK293FT dCK*-only, the “relative growth in counter assay” value is -14.8%. Also, in the experiment on HEK293FT dCK*-IKZF1, the relative growth recovery was -5.53%.

Consider `CCN(c1ccccc1)c1cc(NC)[n+](C)c(C)n1`, for which the “inhibition of IKZF1 HTRF signal” value in experiment [1] was 26.3%. For the same compound, the “relative growth in counter assay” value in the experiment on HEK293FT dCK*-only was 3.09%. Besides, the relative growth recovery with HEK293FT dCK*-IKZF1 is -0.645%.

As for `C=C(NNC(=S)NNC(=S)Nc1ccccc1Cl)c1ccccn1`, in experiment [1], the “inhibition of IKZF1 HTRF signal” value is 0.77%. Besides, the “relative growth in counter assay” value with HEK293FT dCK*-only was -34.8%. For the same compound, the relative growth recovery with HEK293FT dCK*-IKZF1 is -12.8%.

For `Cc1ccc2c(Cl)cc(Cl)c(O)c2n1`, in experiment [1], the “inhibition of IKZF1 HTRF signal” value was determined as 14%. The “relative growth in counter assay” value in the experiment with HEK293FT dCK*-only was -5.48%. The relative growth recovery in the experiment on HEK293FT dCK*-IKZF1 was found to be 0.855%.

Consider `Nc1ncn([C@@H]2O[C@H](CO)[C@@H](O)[C@H]2O)c(=O)n1`, for which the “inhibition of IKZF1 HTRF signal” value in experiment [1] was -45.6%. For the same compound, the “relative growth in counter assay” value in the experiment on HEK293FT dCK*-only was -13.2%. Also, the relative growth recovery with HEK293FT dCK*-IKZF1 was -5.21%.

On to `CC1(C)Oc2ccc(C#N)cc2[C@H](N(Cc2ncc[nH]2)c2ccc(Cl)cc2)[C@H]1O`, for which, in experiment [1], the “inhibition of IKZF1 HTRF signal” value was -30.7%. In the experiment on HEK293FT dCK*-only, the “relative growth in counter assay” value is -4.85%. In addition, in the experiment with HEK293FT dCK*-IKZF1, the relative growth recovery was determined as 1.01%.
